Values joined by “and” are separate entries in the source; they are usually repeats but may differ in a detail not shown here. Equal values may be shown once. Records with an inconclusive call do not appear. Active and inactive are the calls of the source. Unless noted, no stated cut-off is given here; in the data, active means inhibition above about 80%; inactive means the rest.
Legend:
[1] = viability loss in pontine glioma line – cell-based, SU-DIPG-XXV, MIPE5.0, CellTiter-Glo, qHTS, dose response (AID 1347065; cut-off not given, nearly all actives have AC50 up to about 26 µM;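 further: cells exposed to compound for 48 hours before ATP readout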); conditions: CellTiter-Glo ATP luminescence
[2] = SU-DIPG-VI glioma cell viability, MIPE4.0 library, CellTiter-Glo luminescence, qHTS (AID 1347066; cut-off not given, nearly all actives have AC50 up to about 30 µM;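 further: cells exposed to compound for 48 hours before readout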); conditions: CellTiter-Glo ATP luminescence
[3] = JHH-DIPG-1 glioma cell viability, MIPE5.0 library, CellTiter-Glo luminescence, qHTS (AID 1347067; cut-off not given, nearly all actives have AC50 up to about 26 µM;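 further: cells exposed to compound for 48 hours before readout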); conditions: JHH-DIPG-1 glioma viability, CellTiter-Glo ATP luminescence
[4] = SU-DIPG-XXV glioma cell viability, MIPE5.0 library, qHTS (AID 1347068; cut-off not given, nearly all actives have IC50 up to about 30 µM;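 further: cells exposed to compound for 48 hours before viability readout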)
[5] = sensitizers of A549 cells to miR-34 induction, primary screen, imaging, A549 dox-inducible miR-34, nuclei and caspase counts (AID 1347080;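 active means compounds whose cell count with miR-34 switched on is under 0.7 times the count with it off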); conditions: A549 miR-34 inducible, Hoechst nuclei count, 48 h
[6] = survival rescue of mitochondrial mutant cells in low glucose, primary screen, MELAS cybrids, Rieske KO mouse fibroblasts, CellTiter-Glo (AID 1508586;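 active means mean z-score across replicates of 1.96 or higher in either the MELAS or the Rieske mutant cell line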;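 further: z relative to plate mean and SD of compound and empty wells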)
[7] = molecular target: NAD(+) hydrolase SARM1 (Homo sapiens) (UniProt Q6SZW1); experiment: SARM1 TIR NADase inhibitors, cell lysate, NAD-Glo luminescence (AID 1508614;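 active means compound whose remaining NAD level is above about 45 nM, limit read from the data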); conditions: SAM-TIR HEK293T lysate NADase, at 1 µM, stronger effect = higher value
[8] = molecular target: Mitogen-activated protein kinase 7 (Homo sapiens) (UniProt Q13164); experiment: ERK5 transactivation activators in reporter cells, primary screen, cell-based, HTS (AID 1508626;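 active means luciferase signal above three times the same-plate solvent-only control wells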;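 further: luciferase driven by Gal4-ERK5 fusion binding five Gal4 sites before minimal TATA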); conditions: HeLa Gal4-ERK5 transactivation, 18 h, at 5 µM, stronger effect = higher value
[9] = LFS_MB_P medulloblastoma growth inhibition, cell-based, chromothripsis tumors, cisplatin or BGB combos (AID 1671449); conditions: LFS_MB_P medulloblastoma cells;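 further: cells exposed for 96 hours; 0% = vehicle DMSO and 100% = killing by high DMSO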
[10] = HDN33 neuroblastoma growth inhibition, cell-based, chromothripsis tumors, cisplatin or BGB combos (AID 1671450); conditions: HDN33 neuroblastoma cells, stronger effect = higher value;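 further: cells exposed to compound for four days; 0% = vehicle DMSO and 100% = cell killing by high DMSO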
[11] = ICB984 medulloblastoma cell growth inhibition, synergistic combos for chromothripsis tumors, cisplatin or BGB combos (AID 1671451; call rule not given here;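 further: cells exposed for 96 hours before readout; 0% = vehicle DMSO and 100% = killing by high DMSO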); conditions: ICB984 medulloblastoma cells, drug combinations, stronger effect = higher value
[12] = LFS_MB_1R medulloblastoma cell growth inhibition, synergistic combos for chromothripsis tumors, cisplatin or BGB combos (AID 1671452); conditions: LFS_MB_1R medulloblastoma cells, stronger effect = higher value;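 further: cells exposed for 96 hours before readout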
[13] = HTB85 osteosarcoma cell growth inhibition, synergistic combos for chromothripsis tumors, BGB or cisplatin IC20 combos (AID 1671453); conditions: HTB85 osteosarcoma cells, drug combinations, stronger effect = higher value;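 further: cells exposed for 96 hours before readout; 0% = vehicle DMSO and 100% = high DMSO killing control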
[14] = CRL2098 osteosarcoma cell growth inhibition, synergistic combos for chromothripsis tumors, BGB or cisplatin IC20 combos (AID 1671454); conditions: CRL2098 osteosarcoma cells, drug combinations, stronger effect = higher value;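 further: cells exposed for 96 h before readout; 0% = vehicle DMSO and 100% = killing by high DMSO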
[15] = HD-MB03 medulloblastoma cell growth inhibition, synergistic combos for chromothripsis tumors, BGB or cisplatin IC20 combos (AID 1671455; in the data active means inhibition above about 83%;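 further: 0% = vehicle DMSO and 100% = high DMSO as cytotoxic control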); conditions: HD-MB03 medulloblastoma cells, stronger effect = higher value
[16] = measured here: combination with BGB IC40, at 0.05 µM

Chain of NAD(+) hydrolase SARM1 (Homo sapiens) (Q6SZW1 whole entry, looked up, the tested form may be a part): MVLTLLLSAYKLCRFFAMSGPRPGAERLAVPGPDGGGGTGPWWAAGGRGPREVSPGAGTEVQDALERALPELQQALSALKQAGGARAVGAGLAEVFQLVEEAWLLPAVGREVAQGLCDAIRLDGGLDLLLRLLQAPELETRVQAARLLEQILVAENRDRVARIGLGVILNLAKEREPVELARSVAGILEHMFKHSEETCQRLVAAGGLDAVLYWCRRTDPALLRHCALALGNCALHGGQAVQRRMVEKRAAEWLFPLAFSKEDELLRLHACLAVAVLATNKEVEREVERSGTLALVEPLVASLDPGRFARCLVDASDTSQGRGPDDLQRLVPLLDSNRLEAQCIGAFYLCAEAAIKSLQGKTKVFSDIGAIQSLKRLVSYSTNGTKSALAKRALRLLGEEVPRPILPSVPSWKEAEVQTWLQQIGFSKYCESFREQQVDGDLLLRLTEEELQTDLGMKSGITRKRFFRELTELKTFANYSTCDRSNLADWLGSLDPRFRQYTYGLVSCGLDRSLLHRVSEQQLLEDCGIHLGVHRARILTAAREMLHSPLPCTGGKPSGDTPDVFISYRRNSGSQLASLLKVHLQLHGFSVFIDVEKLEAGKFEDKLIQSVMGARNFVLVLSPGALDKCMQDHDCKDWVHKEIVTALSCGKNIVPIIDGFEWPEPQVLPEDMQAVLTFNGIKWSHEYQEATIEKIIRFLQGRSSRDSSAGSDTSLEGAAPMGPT
Chain of Mitogen-activated protein kinase 7 (Homo sapiens) (Q13164 whole entry, looked up, the tested form may be a part): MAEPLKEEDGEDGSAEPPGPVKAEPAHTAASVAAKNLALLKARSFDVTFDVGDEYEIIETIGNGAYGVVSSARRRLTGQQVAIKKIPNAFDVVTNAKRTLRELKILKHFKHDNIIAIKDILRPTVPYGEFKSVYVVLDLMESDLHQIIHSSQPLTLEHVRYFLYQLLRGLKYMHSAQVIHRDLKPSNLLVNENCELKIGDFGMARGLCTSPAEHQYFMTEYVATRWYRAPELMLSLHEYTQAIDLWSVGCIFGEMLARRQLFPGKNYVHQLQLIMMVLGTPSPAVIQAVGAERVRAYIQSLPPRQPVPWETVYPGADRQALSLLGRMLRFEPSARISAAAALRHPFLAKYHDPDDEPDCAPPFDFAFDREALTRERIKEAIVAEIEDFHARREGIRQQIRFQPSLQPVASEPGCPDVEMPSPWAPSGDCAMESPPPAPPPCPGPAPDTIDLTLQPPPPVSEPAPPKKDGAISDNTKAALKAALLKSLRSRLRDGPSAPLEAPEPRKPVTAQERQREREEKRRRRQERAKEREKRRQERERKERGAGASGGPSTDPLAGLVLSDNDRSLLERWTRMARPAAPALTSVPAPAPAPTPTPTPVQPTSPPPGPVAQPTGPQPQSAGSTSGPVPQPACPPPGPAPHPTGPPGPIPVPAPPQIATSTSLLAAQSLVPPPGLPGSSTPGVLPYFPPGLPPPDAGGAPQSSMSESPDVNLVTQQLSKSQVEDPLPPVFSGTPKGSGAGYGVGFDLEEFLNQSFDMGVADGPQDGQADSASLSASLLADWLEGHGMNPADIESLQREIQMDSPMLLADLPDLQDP

Question: With CN(C)c1ccc(C(=C2C=CC(=[N+](C)C)C=C2)c2ccc(N(C)C)cc2)cc1 as the compound, how does the AC50 [1] read?
Answer: Its AC50 is 833 nM (active).

Question: And the AC50 [2]?
Answer: The AC50 was 372 nM (active).

Question: What about the AC50 [3] of the same compound?
Answer: The AC50 was 1860 nM (active).

Question: And the IC50 [4]?
Answer: The IC50 was 2630 nM (active).

Question: And the fold change ([5]; stronger effect = lower value, cell number ratio, induced over uninduced)?
Answer: Its fold change is 0.999 (inactive) and 0.737 (inactive).

Question: And the fold change ([5]; measured here: relative caspase fold change +Dox/-Dox)?
Answer: The fold change was 0.9 and 1.26.

Question: And the cell count ([5]; measured here: total cells with miR-34 induction, stronger effect = lower value)?
Answer: Its cell count is 1530 and 788.

Question: And the cell count ([5]; measured here: total cells without miR-34 induction)?
Answer: Its cell count is 1530 and 1070.

Question: What about the z-score ([6]; MELAS cybrid survival, CellTiter-Glo 48 h, stronger effect = higher value) of the same compound?
Answer: Its z-score is 3.09 (active).

Question: What about the z-score ([6]; Rieske KO mouse fibroblast survival, CellTiter-Glo 72 h) of the same compound?
Answer: Its z-score is -2.82.

Question: And the remaining NAD [7]?
Answer: The remaining NAD was 10 nM (inactive).

Question: What about the luciferase signal [8] of the same compound?
Answer: Its luciferase signal is 104 AU (inactive).

Question: What about the inhibition ([9]; at 0.5 µM, stronger effect = higher value) of the same compound?
Answer: The inhibition was -1.03% (inactive).

Question: And the inhibition ([9]; measured here: combination with BGB IC20, at 0.005 µM)?
Answer: Its inhibition is -15.3%.

Question: What about the inhibition ([9]; measured here: combination with BGB IC40, at 0.005 µM) of the same compound?
Answer: Its inhibition is -20.2%.

Question: And the inhibition [9, 16]?
Answer: The inhibition was -19.9%.

Question: What about the inhibition ([9]; measured here: combination with cisplatin, at 0.5 µM, stronger effect = higher value) of the same compound?
Answer: Its inhibition is -17.8%.

Question: What about the inhibition ([9]; measured here: combination with cisplatin, at 5 µM, stronger effect = higher value) of the same compound?
Answer: Its inhibition is 112%.

Question: And the inhibition ([10]; BGB combo, at 5 µM)?
Answer: Its inhibition is 99.3%.

Question: And the inhibition ([10]; at 0.5 µM)?
Answer: The inhibition was 99.6% (active).

Question: And the inhibition ([10]; cisplatin combo, at 5 µM)?
Answer: The inhibition was 99.6%.

Question: And the inhibition ([10]; measured here: with BGB IC20 combination, at 0.5 µM)?
Answer: The inhibition was 99.7%.

Question: And the inhibition ([10]; measured here: with cisplatin IC20 combination, at 0.5 µM)?
Answer: The inhibition was 99.6%.

Question: What about the inhibition ([10]; single agent, at 5 µM) of the same compound?
Answer: Its inhibition is 99.7%.

Question: And the inhibition ([11]; BGB IC20 combo, at 0.005 µM)?
Answer: The inhibition was 79.3%.

Question: What about the inhibition ([11]; BGB IC40 combo, at 0.005 µM) of the same compound?
Answer: The inhibition was 87.3%.

Question: And the inhibition ([11]; BGB IC40 combo, at 0.05 µM)?
Answer: The inhibition was 98.5%.

Question: And the inhibition ([11]; at 0.5 µM)?
Answer: The inhibition was -35.3% (inactive).

Question: And the inhibition ([11]; cisplatin combo, at 0.05 µM)?
Answer: The inhibition was 98.5%.

Question: What about the inhibition ([11]; cisplatin combo, at 0.5 µM) of the same compound?
Answer: The inhibition was -53%.

Question: What about the inhibition ([11]; cisplatin combo, at 5 µM) of the same compound?
Answer: The inhibition was -16%.

Question: What about the inhibition ([11]; measured here: 5 uM single agent, at 5 µM) of the same compound?
Answer: The inhibition was 6.83%.

Question: And the inhibition ([12]; at 0.5 µM)?
Answer: Its inhibition is 80.9% (active).

Question: What about the inhibition [12, 16] of the same compound?
Answer: The inhibition was -11%.

Question: What about the inhibition ([12]; measured here: combination with cisplatin, at 0.5 µM) of the same compound?
Answer: The inhibition was 82.3%.

Question: What about the inhibition ([12]; measured here: combination with cisplatin, at 5 µM) of the same compound?
Answer: Its inhibition is 104%.

Question: What about the inhibition ([13]; at 0.5 µM) of the same compound?
Answer: Its inhibition is 88.8% (active).

Question: What about the inhibition ([13]; measured here: with BGB IC20, at 0.5 µM) of the same compound?
Answer: Its inhibition is 84.9%.

Question: What about the inhibition ([13]; measured here: with BGB IC20, at 5 µM) of the same compound?
Answer: The inhibition was 94%.

Question: And the inhibition ([13]; measured here: with cisplatin IC20, at 0.5 µM)?
Answer: The inhibition was 92.7%.

Question: What about the inhibition ([13]; measured here: with cisplatin IC20, at 5 µM) of the same compound?
Answer: Its inhibition is 97.1%.

Question: And the inhibition ([13]; single agent, at 5 µM)?
Answer: Its inhibition is 96.8%.

Question: And the inhibition ([14]; at 0.5 µM)?
Answer: Its inhibition is 75.8% (inactive).

Question: What about the inhibition ([14]; measured here: combination with BGB at IC20, at 0.5 µM) of the same compound?
Answer: The inhibition was 79.9%.

Question: What about the inhibition ([14]; measured here: combination with cisplatin at IC20, at 0.5 µM) of the same compound?
Answer: The inhibition was 70.6%.

Question: And the inhibition ([15]; at 0.5 µM)?
Answer: Its inhibition is 59.5% (inactive).

Question: What about the inhibition ([15]; measured here: combo with BGB at IC20, at 0.5 µM) of the same compound?
Answer: Its inhibition is 60.7%.

Question: What about the inhibition ([15]; measured here: combo with cisplatin at IC20, at 0.5 µM) of the same compound?
Answer: Its inhibition is 47%.

From PubChem BioAssay
